# According to ChEMBL document CHEMBL3988442, “University of Dundee, Small-Polar-MMV Screening Library” (2021):
# Among all 53,000 compounds or so, about 900 (1.7%) showed an effect of 50% or more. For the sample, strong results were picked, then their nearest neighbours and some compounds at random.
# Test system: Mycobacterium tuberculosis
# Test: Cornell - Phenotypic assay to identify agents that inhibit growth of Mycobacterium tuberculosis
# Assay type: functional
# Parameters: scale not given: direction of the effect not stated beside the values
# Conditions: 10 mM as filed; unlikely as a test dose
row,SMILES,Percent Effect
1,COc1ccc(CC(=O)Nc2c(C)nc(N3CCCC3)nc2C)cc1,59.35%
2,COc1cc(CC2CC(c3ccc4c(c3)OCO4)=NO2)cc2c1OCO2 (stereo not drawn),30.67%
3,Cn1cccc1C(O)CNC(=O)c1ccc2nsnc2c1 (stereo not drawn),20.08%
4,CCOC(=O)C(C)NC(=O)CCSc1ccc(F)cc1 (stereo not drawn),72.72%
5,CCc1nc(C(=O)N2CCN(C)CC2)nn1-c1ccccc1Cl,-21.83%
6,Cc1[nH]n(-c2ccccc2)c2nnc(N)c1-2,107.4%
7,Cc1cc(CN(C)C2CCCN(Cc3noc(C4CC4)n3)C2)on1 (stereo not drawn),2.145%
8,Cn1nnc(NCc2ccc(-c3ccc(Cl)cc3)o2)n1,60.16%
9,Cc1cnc(NC(=O)N2CCCC2)s1,13.69%
10,Cc1ccc(CNS(=O)(=O)CCCC#N)cc1F,6.478%
11,Cn1cc(-c2cnc(N3CCCC3)nc2)cc1C(=O)O,95.84%
12,O=C(Nc1ccccc1)c1ccc(NCc2ccccc2CO)nn1,16.95%
13,COc1ccccc1C1CC(=O)Nc2c1c(=O)[nH]n2C(C)C (stereo not drawn),7.683%
14,CC(C)Oc1cccc(C(O)CNC(=O)CCc2ccncc2)c1 (stereo not drawn),31.72%
15,CCn1ncc(CN(C)C(=O)c2cc(C(F)(F)F)n(C)n2)c1C,9.297%
16,Cc1noc(C)c1CC(=O)N[C@@H]1CC[C@@H](Oc2ccccc2)[C@@H]1O,21.6%
17,CC(=O)NCCNC(=O)CCn1c(C)cc2ccccc21,15.36%
18,CC(C)NC(=O)c1nc(COc2ccc3c(c2)OCO3)no1,22.39%
19,CCOc1cc(C)c(-c2cc(N)[nH]n2)cc1OCC,10.44%
20,CCOc1cccc2c1OCC(C(=O)NS(=O)(=O)Cc1ccccc1)=C2,106.8%
21,O=C(NCCN1CCOCC1)Nc1cnc2cc(Cl)ccc2c1O,-4.322%
22,CC(=O)c1c(C)nn(CC(=O)Nc2ccc(Br)cc2)c1C,109.5%
23,COCCS(=O)(=O)c1ncc(CN(C)C)n1Cc1ccccc1,5.309%
24,Cc1noc(C)c1S(=O)(=O)NCC(O)c1ccc2c(c1)CCO2 (stereo not drawn),-26.48%
25,CC(C)(C)NC(=O)N1CCCn2nc(C(=O)Nc3ccccc3)cc2C1,16.42%
26,O=C(Nc1cnc(Oc2ccccc2)nc1)C1CC1,23.36%

row,SMILES,Percent Effect
1,c1ccc(C(NCc2nnc(-c3ccco3)o2)C2CCC2)cc1 (stereo not drawn),14.05%
2,Cc1ccc(NCc2cccc3cn[nH]c23)cc1OC1CCOC1 (stereo not drawn),50.19%
3,Br.O=C(CN(C1=NCCCC1)c1ccccc1)c1ccc(OC(F)F)cc1,62.24%
4,CCc1noc(C(C)N2CCc3c(ncn3C3CC3)C2)n1 (stereo not drawn),-20.08%
5,c1ccc(Cc2nc(CNC3CCOC4(CCOCC4)C3)no2)cc1 (stereo not drawn),8.637%
6,CCOc1ncccc1CNC(=O)NCCNC(=O)c1ccco1,0.1336%
7,O=C(NCc1ccccc1)N1CCC(Oc2ncccc2Br)CC1,-14.28%
8,Cc1c(C(=O)N2CCN(C)CC2)n(C)c2ccc(Cl)cc12,29.74%
9,Oc1ccc(Cl)cc1CNCc1cccc(C(F)(F)F)c1,70.21%
10,CNC(=O)C1Cn2ccnc2C2(CCN(C(=O)NC3CCCC3)CC2)O1 (stereo not drawn),14.23%
11,Cc1cccc(NS(=O)(=O)c2cnn(C)c2)c1C#N,-1.344%
12,CC(C)c1cc(C(=O)N2CCN(Cc3ccsc3)CC2)n[nH]1,50.59%
13,COc1ccc(-c2cc(C(=O)NCCC(C)C)n(C)n2)cc1,20.81%
14,Cc1noc([C@H]2C[C@H]3OCC[C@H]3N(Cc3ccc(F)cc3)C2)n1.O=C(O)C(F)(F)F,52.79%
15,CC(CS(C)(=O)=O)N(C)C(=O)NCCCc1ccc(Cl)cc1 (stereo not drawn),12.33%
16,CC(NCCn1c(=O)oc2ccccc21)c1ccccn1 (stereo not drawn),11.05%
17,COc1ncccc1CNCc1c(C)nn(C)c1N(C)C,-66.33%
18,N#Cc1cn[nH]c1NCc1cc(Cl)cc(Cl)c1O,4.06%
19,Cc1nc(N2CCOCC2)nc2c1CCN(C(=O)C1CCCCC1)CC2,34.6%
20,NC(=O)C1CCCN1Cc1cccc(NC(=O)c2ccc(Cl)cc2F)c1 (stereo not drawn),-4.35%
21,CO[C@@H]1CCN(Cc2ccccn2)[C@@H]2CN(Cc3ccco3)C[C@@H]21.O=C(O)C(F)(F)F.O=C(O)C(F)(F)F.O=C(O)C(F)(F)F,-14.11%
22,O=C(NC1CCCCC1)c1ccc(Oc2ccc3nncn3n2)cc1,-7.341%
23,CSc1cccc(CNC(=O)[C@H]2CNC[C@@H](C(=O)N3CCOCC3)C2)c1,-25.42%
24,Cc1ccccc1OCCN1CCn2c(C)nnc2C1,-10.78%
25,COc1cccc(-c2nc(CNC(C)Cn3cccn3)cs2)c1 (stereo not drawn),32.64%
26,CCOc1cccc2c1OCC(C(=O)NS(=O)(=O)c1ccc(C)s1)=C2,107.6%

row,SMILES,Percent Effect
1,CCCc1nnc(N2CC[C@@](O)(C3CCOCC3)[C@H](C)C2)s1,-20.29%
2,Cc1nc(N2CCCC2)nc2c1CCN(Cc1ccsc1)CC2.O=C(O)C(F)(F)F,72.79%
3,COCC(C)N1CCN(CCc2ccc3c(c2)CCO3)CC1 (stereo not drawn),-12.27%
4,COCc1ncn(Cc2nc(-c3ccc(OC)cc3F)oc2C)n1,-34.66%
5,CN(C)C(=O)C1CN(Cc2ccc(C#N)cc2)c2ccccc2O1 (stereo not drawn),104.5%
6,CCOc1ccccc1C1=CCN(C(=O)C2CCN(C)C(=O)C2)CC1 (stereo not drawn),-20.28%
7,Cc1nc(-c2ccccc2)nc2c1CCN(Cc1nccn1C)CC2,6.349%
8,COCCNC(=O)Nc1ccc(C(=O)N2CCSCC2)cc1C,-6.31%
9,Cc1noc(C)c1-c1ccc(C2CCCN2C(=O)c2cnn(C)c2)nc1 (stereo not drawn),1.498%
10,Cc1cc(-c2cnc(NC3CCCC3)nc2-c2ccc(C)o2)on1,92.52%
11,O=C1C(CS(=O)(=O)Nc2ccc(Br)cc2)=NC(=O)n2cccc21,17.38%
12,CN1CCN(c2ncccc2N)CC1,-43.88%
13,Cc1ncsc1C(=O)Nc1ccccn1,6.488%
14,Cc1cc(CN2CCN(Cc3ccc(C#N)cc3F)CC2)no1,-3.509%
15,CCCN1C[C@H]2CC[C@@H]1CN(Cc1ccc(Cn3cccn3)cc1)C2,-2.42%
16,Cc1cccc(CNC(Cc2ccsc2)c2nc(C)c(C)s2)n1.Cl (stereo not drawn),47.96%
17,c1cnc(N2CCCC(c3csc(Nc4cnccn4)n3)C2)nc1 (stereo not drawn),29.09%
18,CC(=O)N1CCC(c2nccnc2Nc2ncc(C)s2)CC1,21.23%
19,COc1ccccc1CNc1ncc(-c2cc(C)no2)c(C(C)C)n1,6.538%
20,O=C(Nc1ccc(Br)cc1F)c1ccc(N2CCOCC2)nn1,-1.334%
21,CN(C)C(=O)N1CC2(CCNCC2)c2cc(Cl)ccc21.Cl,-44.55%
22,CO[C@@H]1CCC[C@@H](NC(=O)CCCn2cncn2)[C@H]1O,5.133%
23,CC(CNC(=O)Nc1ccc(F)cc1-n1cccc1)N1CCOCC1 (stereo not drawn),31.56%
24,Clc1cc(CN2CCCN3CCCC3C2)c2ncccc2c1 (stereo not drawn),58.38%
25,CNC(=O)C1CCCN1C(=O)NCCCc1cccc(F)c1 (stereo not drawn),3.774%
26,Cc1cc2c(=O)n3c(nc2s1)CCN(C(=O)c1sc(C)nc1C)CC3,10.24%

row,SMILES,Percent Effect
1,COc1ccc(CN2CCC3(CCCN(C)C3=O)C2)c(OC)c1C (stereo not drawn),52.12%
2,CS(=O)(=O)CCSCc1cc(F)cc2cccnc12,-6.961%
3,NC(=O)C1CCN(C(=O)NCc2ccc(-c3ccn[nH]3)cc2)CC1,-27.61%
4,CNC(=O)CS(=O)(=O)NC1CCC(C)CC1 (stereo not drawn),-17.27%
5,Cc1nnc(NCC2(c3ccccc3)CCC2)c(C#N)c1C,47.49%
6,COc1cc(Oc2ccc(C(F)(F)F)cn2)ccc1CN1CCCC1,21.65%
7,O=C(NCCCn1ccnc1)N1CCN(c2cccs2)CC1,78.28%
8,Cc1nc(Nc2cnccn2)cc(C2CCN(c3ncccn3)C2)n1 (stereo not drawn),-14.64%
9,Cc1noc(NCc2ccc(F)cc2)n1,-8.844%
10,CCOCCNc1nc(C2CCCC2)nc2c1cnn2C,15.61%
11,O=C(O)c1cnc(N2CCCC2)nc1COc1ccc(F)cc1,38.38%
12,CCN1CCN(S(=O)(=O)c2c[nH]c(C(C)C)n2)c2ccccc21,19.57%
13,CCc1cnc(N2CC[C@H]3[C@@H]2CCC(=O)N3c2cccnc2)nc1.O=C(O)C(F)(F)F.O=C(O)C(F)(F)F,5.714%
14,CC(=O)N1CCC(CCc2ccnc(NC(=O)c3ccccn3)c2)CC1,-18.95%
15,COc1ccnc(N2Cc3cnc(C(C)(C)C)nc3C2)n1,15.27%
16,CCc1ccc(-c2cc(C(F)(F)F)nc(N3CCC(N)CC3)n2)cc1,105.7%
17,COCC1CCN(C(=O)c2cn(Cc3ccccc3F)nn2)CC1,25.9%
18,COc1cccc(N2CCN(C(=O)COc3c(C)occc3=O)CC2)c1,16.48%
19,O=C(c1ccnnc1)N1CC[C@@H](O)[C@@H]1Cc1ccccc1,-23.76%
20,Cc1noc(-c2ccc(-n3ncc(C(=O)O)c3C)nc2)n1,11.73%
21,O=C(c1cc(C2CC2)on1)N1CCC(Oc2ncccc2Br)CC1,83.65%
22,COC(=O)C(c1cc(F)ccc1F)N(C)C(=O)c1ccccn1 (stereo not drawn),0.1474%
23,CC(C)NC(=O)C(NC(=O)N1CCN(c2ccc(Cl)cc2)CC1)C(C)C (stereo not drawn),76.86%
24,C1CN(Cc2noc(C3CC3)n2)CCN(Cc2nnc(C3CC3)o2)C1,-22.59%
25,COc1ccc(-c2nnc(SC(C)C(=O)NC3CCCC3)[nH]2)c(OC)c1 (stereo not drawn),-11.32%
